Sampled rows, rich in hits. Any-hit rate of the full collection: about 12%.
BAZ2B inh: inhibitors of human BAZ2B bromodomain | AlphaScreen BAZ2B-H3K14Ac peptide displacement | Potency, µM (top dose mostly 114 µM), inactives show at the highest dose activity change, negative = inhibition, actives largely listed as inhibitors | 360,000 tested, 4.4% active | AID 504333; further: potency means the concentration at half of the fitted maximal effect; on the % scale 0 is the no-effect control and ±100 the full control effect; nearly all actives have a fitted effect of over 60% in size
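AlphaScreen displacement: compounds (up to 110uM) incubated 30 min at room temperature with a preformed 50 nM BAZ2B/50 nM biotinylated H3K14Ac peptide complex in PBS pH 7.4 with Tween-20. Donor and acceptor beads at 10 ug/mL final added, 20 min light-protected before reading.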
HP1b chromo inh: blocks HP1-beta chromodomain binding to methylated histone tails; P83916; AlphaScreen HP1-beta / biotin-H3K9me3 peptide binding; Potency, µM (titrated, usually from 114 µM), without a hit: at the top dose activity change, negative = inhibition, most hits filed as inhibitors; 390,000 tested, 0.56% active; AID 540317; further: potency means the concentration at half of the fitted maximal effect; nearly all actives have a fitted effect of over 70% in size
Target sequence (P83916 whole entry, looked up): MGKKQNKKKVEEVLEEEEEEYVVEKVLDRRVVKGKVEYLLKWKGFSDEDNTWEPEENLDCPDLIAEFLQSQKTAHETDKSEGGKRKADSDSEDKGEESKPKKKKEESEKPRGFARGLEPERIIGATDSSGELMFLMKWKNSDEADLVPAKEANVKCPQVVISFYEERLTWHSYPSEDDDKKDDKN
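Compound inhibition of the preformed complex between 50 nM HP1-beta and 50 nM biotinylated H3K9me3 peptide was read by AlphaScreen. Buffer was PBS pH 7.4 with 0.01% Tween-20. Incubations ran 30 min at room temperature, with 10 ug/mL donor/acceptor beads.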
TDP1 block: inhibitors of human tyrosyl-DNA phosphodiesterase TDP1; Q9NUW8; recombinant TDP1, AlphaScreen DNA substrate cleavage; Potency, µM (series often up to 130 µM), inactives show at the top dose activity change, negative = inhibition, usual class: inhibitors; 350,000 tested, 0.28% active; further: potency means the concentration at half of the fitted maximal effect; on the % scale 0 is the no-effect control and ±100 the full control effect; nearly all actives have a fitted effect of over 40% in size
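Steps: enzyme plus compound, 15 min RT; add biotin/phosphotyrosine-FITC oligonucleotide (15 nM final), react 5 min; add donor/acceptor beads (10 ug/ml final), 10 min; read AlphaScreen. Tdp1 at 1 nM final.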
Sfp PPTase inh: inhibitors of Bacillus subtilis Sfp phosphopantetheinyl transferase; Biochemical Sfp PPTase activity, qHTS; 310,000 tested, 3.5% active; Potency, µM, for the others: largest response in the series, negative = inhibition, most hits filed as inhibitors; Q9F4F7; AID 1490;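 further: the enzyme is Sfp with the accession as filed and its product quenches rhodamine fluorescence; potency means the concentration at half of the fitted maximal effect; 0% = enzyme reaction without inhibitor and -100% = no enzyme wells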
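Reaction rates are the 30-min fluorescence difference (ex 525, em 598 nm) in wells containing 15 nM Sfp, 5 uM rhodamine-CoA and 12.5 uM BHQ-2-YbbR at pH 7.6 with 10 mM MgCl2.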
G9a inh-1: blocks human histone lysine methyltransferase G9a. G9a H3K9 monomethylation, AlphaScreen, 2 h. 350,000 tested, 8.8% active. AID 504332. Potency, µM (titrated, usually from 102 µM), without a hit: at the top dose activity, negative = inhibition, actives largely listed as inhibitors; further: potency means the concentration at half of the fitted maximal effect; on the % scale 0 is the no-effect control and ±100 the full control effect; nearly all actives have a fitted effect of over 75% in size
Target sequence (Q96KQ7 913-1193 limits assumed): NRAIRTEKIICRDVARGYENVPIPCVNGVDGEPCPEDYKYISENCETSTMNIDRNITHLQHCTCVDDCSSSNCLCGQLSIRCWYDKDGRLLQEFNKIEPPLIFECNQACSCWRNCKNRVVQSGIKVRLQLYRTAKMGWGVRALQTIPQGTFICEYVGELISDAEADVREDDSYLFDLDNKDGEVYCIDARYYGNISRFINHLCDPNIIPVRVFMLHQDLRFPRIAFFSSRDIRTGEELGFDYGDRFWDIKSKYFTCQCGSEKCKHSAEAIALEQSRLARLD
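Using a bead-based AlphaScreen, monomethylated H3K9 product from 2 h room-temperature reactions (G9a 20 nM, peptide 500 nM, SAM 20 uM) was detected with 0.5 ug/mL rabbit anti-H3K9me1 antibody.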
JMJD2A Tudor inh: blocks the human JMJD2A Tudor domain; O75164; AlphaScreen JMJD2A-Tudor / H3K4me3 peptide binding; Potency, µM (highest dose often 114 µM), for the others: at the top dose activity change, negative = inhibition, usual class: inhibitors; 390,000 tested, 4.4% active; AID 504339; further: potency means the concentration at half of the fitted maximal effect; on the % scale 0 is the no-effect control and ±100 the full control effect; nearly all actives have a fitted effect of over 50% in size
Sfp inh conf: confirmation of Bacillus subtilis Sfp PPTase inhibitors; Potency, µM (titrated, usually from 114 µM), without a hit: at the top dose activity change, negative = inhibition, actives largely listed as inhibitors; 380 tested, 79% active; Sfp PPTase enzymatic assay, qHTS titration; shares compounds with Sfp PPTase inh; AID 2701;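 further: potency means the concentration at half of the fitted maximal effect; plate controls were uninhibited Sfp reaction for no effect and no enzyme control for full effect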
ME-1 growth: ME-1 cell growth inhibition | shares compounds with BAZ2B inh | ME-1 cell proliferation, ATP luminescence, 48 h | Potency, µM (top dose mostly 56.1 µM), for the others: at the top dose activity change, negative = inhibition, most hits filed as inhibitors | 140 tested, 20% active | AID 504370
G9a inh-2: confirmation of human histone methyltransferase G9a inhibitors. 370 tested, 89% active. shares compounds with JMJD2A Tudor inh. G9a H3K9 monomethylation, AlphaScreen, 2 h. Potency, µM, usual class: inhibitors; further: potency means the concentration at half of the fitted maximal effect; nearly all actives have a fitted effect of over 65% in size
Numbers without * were called inactive; [ ] = another dose, or the depositor's remark. The call rests on the fitted dose curve; in most records, active means well fitted curve in the direction sought with a large enough effect; inconclusive means small, poorly fitted or top-dose-only effect, or another doubt; inactive means no such curve, though single readings can be large; an effect the other way counts as inactive or inconclusive.

What do the screens show for `CCC(=O)N1CCc2cc(S(=O)(=O)NCCc3ccc(S(N)(=O)=O)cc3)ccc21`?
BAZ2B inh: -3%; HP1b chromo inh: 47%; TDP1 block: 4%; Sfp PPTase inh: 11%; G9a inh-1: 6%[59 µM]; JMJD2A Tudor inh: -3%

How did COc1ccc(-c2nn(-c3ccccc3)cc2/C=C/C(=O)O)cc1[N+](=O)[O-] do in these assays?
BAZ2B inh: -1%; HP1b chromo inh: 7%[57 µM]; TDP1 block: 8%; Sfp PPTase inh: 12%; G9a inh-1: 10%; JMJD2A Tudor inh: -26%

How did Cc1ccc(Nc2c(-c3ccc(C)o3)nc3ccccn23)cc1 do in these assays?
HP1b chromo inh: -14%; TDP1 block: 3%; JMJD2A Tudor inh: inconclusive

How did O=C(O)CCc1ccc(-c2cccs2)o1 do in these assays?
BAZ2B inh: 56µM*; HP1b chromo inh: inconclusive; TDP1 block: 16µM*; Sfp PPTase inh: 2.8µM*; G9a inh-1: inconclusive; JMJD2A Tudor inh: 100µM*; Sfp inh conf: 6.6µM*; G9a inh-2: 7.9*

What do the screens show for `Nc1nc(-c2ccccc2)c(N=Nc2ccccc2Cl)s1`?
BAZ2B inh: 10µM*; HP1b chromo inh: 18µM*; TDP1 block: 10%; Sfp PPTase inh: -3%; G9a inh-1: 10µM*; JMJD2A Tudor inh: 13µM*; ME-1 growth: -14%[25.6 µM]

How did O=C(c1ccccc1)c1ccc2nc(Nc3cc(Cl)ccc3O)c3nncn3c2c1 do in these assays?
BAZ2B inh: -37%; HP1b chromo inh: 15%; TDP1 block: 0%; G9a inh-1: inconclusive; JMJD2A Tudor inh: 0%

How did c1ccc(-c2nnc(-c3ccccn3)nc2NC2CCCCC2)cc1 do in these assays?
BAZ2B inh: 1.8µM*; HP1b chromo inh: 19%; TDP1 block: 7%; Sfp PPTase inh: 1%; G9a inh-1: -4%; JMJD2A Tudor inh: 3.2µM*; ME-1 growth: 7.1µM*

How did CC(=O)OC[C@H]1O[C@@](COC(C)=O)(O[C@H]2O[C@H](COC(C)=O)[C@@H](OC(C)=O)[C@H](OC(C)=O)[C@H]2OC(C)=O)[C@@H](OC(C)=O)[C@@H]1OC(C)=O do in these assays?
Sfp PPTase inh: 2%; G9a inh-1: 8%[12.7 µM]

How did Nc1nc(-c2ccccc2)c(N=Nc2cccc3ccccc23)s1 do in these assays?
BAZ2B inh: 8.9µM*; HP1b chromo inh: inconclusive; TDP1 block: 11%; Sfp PPTase inh: 13%; G9a inh-1: 10µM*; JMJD2A Tudor inh: 11µM*; ME-1 growth: -10%[25.6 µM]

How did CC[C@@H](NS(=O)(=O)c1ccc(C)cc1)C(=O)Oc1ccc2c3c(c(=O)oc2c1)CCC3 do in these assays?
BAZ2B inh: 8%; HP1b chromo inh: 49%; TDP1 block: -3%; Sfp PPTase inh: 0%; G9a inh-1: 1%[59 µM]; JMJD2A Tudor inh: -12%

How did O=C1OCC2OC(O)C(O)C(O)C2OC(=O)c2cc(O)c(O)c(O)c2-c2c(O)c(O)c3oc(=O)c4c(c(O)c(O)c5oc(=O)c2c3c54)-c2c1cc(O)c(O)c2O (stereo not drawn) do in these assays?
BAZ2B inh: 0.71µM*; TDP1 block: 0.14µM*; Sfp PPTase inh: 3.5µM*; G9a inh-1: inconclusive; ME-1 growth: inconclusive

How did COCCCN(C(=S)Nc1cc(C)cc(C)c1)C(C)c1ccncc1 (stereo not drawn) do in these assays?
BAZ2B inh: -3%; HP1b chromo inh: 19%; TDP1 block: 4%; Sfp PPTase inh: 1%; G9a inh-1: 6%[59 µM]; JMJD2A Tudor inh: -18%
